High-throughput results deposited in PubChem by National Center for Advancing Translational Sciences (NCATS).
Most compounds without a hit are left out; they make up all but 19% or so of the library.
Giardia kill: Small Molecules that selectively kill Giardia lamblia: qHTS. activity change, % at 7.66 µM, hits read low. Giardia lamblia trophozoite viability. hit rate 0.15% among 340,000. AID 540267, 2011; in the data active means activity change below about -80%; inconclusive means between about -30% and that limit;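 further: parasites exposed to compound for two days anaerobically before the ATP read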
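Viability, read as ATP luminescence: trophozoites at 100 cells/well, compound added, 48 hrs anaerobic at 37 deg C, then 15-30 min room-temperature development before reading.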
IL1B secr inh: qHTS for Inhibitors of Inflammasome Signaling: IL-1-beta AlphaLISA Primary Screen; THP-1 LPS/ATP IL-1B secretion, AlphaLISA, 16 h; active compounds read low; activity change, % at 57.5 µM; hit rate 4.7% among 360,000; in the data active means activity change below about -50%; inconclusive means mostly about -30% to -49%
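Secreted IL-1B measured by AlphaLISA bead assay after 16 h compound exposure of THP-1 cells; compounds (final up to 57.5 uM) added 1 h before LPS (250 ng/mL) and ATP (1.25 mM) stimulation; lower signal means less secretion.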
ELG1 repair inh: qHTS screen for small molecules that inhibit ELG1-dependent DNA repair in human embryonic kidney (HEK293T) cells expressing luciferase-tagged ELG1; Potency, µM (titrated, usually from 46.1 µM), for the others: at the highest dose activity change, negative = inhibition, usual class: inhibitors; hit rate 2.3% among 330,000; HEK293T ELG1-luciferase reporter, luminescence, 16 h; DNA damage induced by 5-fluorouridine; further: potency means the concentration at half of the fitted maximal effect; nearly all actives have a fitted effect of over 55% in size
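Quantitative HTS, concentration-response format. 2,000 cells/well co-treated with 5-fluorouridine and compound, 16 hr in 5% CO2 at 37 °C; ONE-Glo luminescence read after 30 min.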
TDP1 inh: qHTS Assay for Inhibitors of Tyrosyl-DNA Phosphodiesterase (TDP1). recombinant TDP1, AlphaScreen DNA substrate cleavage. Potency, µM (doses to about 130 µM), for the others: at the top dose activity change, negative = inhibition, usual class: inhibitors. hit rate 0.28% among 350,000; further: potency means the concentration at half of the fitted maximal effect; nearly all actives have a fitted effect of over 40% in size
Target sequence (Q9NUW8 whole entry, looked up): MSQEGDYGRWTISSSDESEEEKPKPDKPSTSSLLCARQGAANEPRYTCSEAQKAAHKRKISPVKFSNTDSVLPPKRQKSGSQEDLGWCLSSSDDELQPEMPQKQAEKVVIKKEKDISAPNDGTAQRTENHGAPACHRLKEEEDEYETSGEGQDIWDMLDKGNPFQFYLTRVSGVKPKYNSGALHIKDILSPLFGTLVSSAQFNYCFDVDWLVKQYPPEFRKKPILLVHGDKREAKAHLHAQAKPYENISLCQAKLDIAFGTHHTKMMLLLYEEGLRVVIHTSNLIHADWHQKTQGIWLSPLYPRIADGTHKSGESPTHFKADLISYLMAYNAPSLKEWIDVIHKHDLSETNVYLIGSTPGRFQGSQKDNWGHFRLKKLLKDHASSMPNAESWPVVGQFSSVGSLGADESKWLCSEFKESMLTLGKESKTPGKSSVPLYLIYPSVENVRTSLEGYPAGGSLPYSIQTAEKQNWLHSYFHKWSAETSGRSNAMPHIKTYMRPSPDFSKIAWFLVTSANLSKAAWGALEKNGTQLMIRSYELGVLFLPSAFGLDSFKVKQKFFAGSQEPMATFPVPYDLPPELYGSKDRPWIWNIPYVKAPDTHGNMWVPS
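Recombinant human Tdp1 (E. coli-expressed, 1 nM final) preincubated with compounds 15 min at room temperature, then 5'-biotin/3'-phosphotyrosine-FITC DNA substrate (15 nM final) added for 5 min. AlphaScreen beads (10 ug/ml final) added 10 min; cleavage lowers signal.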
TDP1 cell noCPT: qHTS for Inhibitors of human tyrosyl-DNA phosphodiesterase 1 (TDP1): qHTS in cells in absence of CPT; DT40 Tdp1-/- hTDP1 cells, no CPT, ATP luminescence, 48 h; hit rate 15% among 420,000; Potency, µM (top dose mostly 46.2 µM), for inactives: top-dose activity change, negative = growth inhibition, most hits filed as inhibitors; AID 686978, 2013; further: potency means the concentration at half of the fitted maximal effect; nearly all actives have a fitted effect of over 55% in size
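Luminescent ATP content (CellTiter-Glo) served as the growth readout. Knockout chicken DT40 cells expressing human TDP1 were exposed to compounds without camptothecin for a minimum 48 hr at 37 °C.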
TDP1 cell CPT: qHTS for Inhibitors of human tyrosyl-DNA phosphodiesterase 1 (TDP1): qHTS in cells in presence of CPT; AID 686979, 2013; chicken DT40 Tdp1-/-;hTDP1 cells + 20 nM CPT, ATP luminescence, 48 h; Potency, µM (titrated, usually from 46.2 µM), for the others: at the highest dose activity change, negative = growth inhibition, actives largely listed as inhibitors; hit rate 12% among 420,000; further: potency means the concentration at half of the fitted maximal effect; nearly all actives have a fitted effect of over 55% in size
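Cell growth measured by CellTiter-Glo luminescence after a minimum 48 h, 37 C compound exposure with 20 nM CPT in Tdp1-knockout DT40 cells stably expressing hTDP1, seeded 400/well; qHTS titration format.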
Active calls of the source: *; ? = inconclusive; / = not tested or not shown; [ ] = remark or other dose. Unless noted, the call rests on the fitted dose curve; in most records, active means well fitted curve in the direction sought with a large enough effect; inconclusive means small, poorly fitted or top-dose-only effect, or another doubt; inactive means no such curve, though single readings can be large; an effect the other way counts as inactive or inconclusive. On the % scale 0 is the no-effect control and ±100 the full control effect.

SMILES | Giardia kill | IL1B secr inh | ELG1 repair inh | TDP1 inh | TDP1 cell noCPT | TDP1 cell CPT
COc1ccc(N=C2SCC(c3ccccc3)=NN2C)cc1 | 7 | -8 | ? | 6% | ? | ?
CCOC(=O)c1c(NC(=O)CN2CCN(C)CC2)sc(C(=O)Nc2ccccc2)c1C | 8 | -162* | ? | 5% | ? | ?
CCC1(C)Cc2c(sc3nnn(Cc4ccccc4Cl)c(=O)c23)CO1 (stereo not given) | 8 | -20 | ? | 0% | 16µM* | ?
O=C(NCCc1nnc2ccc(N3CCCCCC3)nn12)c1ccccc1F | 3 | -14 | / | / | -25% | ?
Oc1[nH]c2ccc(Br)cc2c1N=NC(=S)N1CCOCC1 | 37 | 158 | -2% | 11% | 0.73µM* | 0.73µM*
CCn1c(/C=C\c2ccccc2C)nc2ccccc2c1=O | -14 | -15 | -16% | 0% | 13µM* | 23µM*
COc1cccc(/C=C/C(=O)OCC(=O)NCCC2=CCCCC2)c1 | -13 | 20 | 7% | -3% | 23µM* | ?
O=C1CCC(C(=O)OCC(=O)N2N=C3/C(=C/c4ccccc4)CCCC3C2c2ccccc2)N1 (stereo not given) | 21 | 14 | -21% | 5% | 23µM* | ?
CC1(Cc2ccc(Cl)c(Cl)c2)C(=O)Nc2ccc(S(=O)(=O)NC3CCCCC3)cc21 (stereo not given) | / | -17 | / | / | ? | ?
COc1ccc(NC(=O)N2CCCC3(CCN(S(C)(=O)=O)CC3)C2)cc1 | / | / | / | / | -11% | 3%
CCN(CC)c1ccc(/C=c2\sc3nnc(-c4ccccc4Cl)n3c2=O)cc1 | 3 | 0 | 0% | 4% | ? | ?
Cc1ccnc(NCn2nnc3ccccc32)c1 | -18 | 26 | -2% | -1% | ? | 16µM*
CCCCN(CC)CCCNC(=O)c1ccc(CS(=O)(=O)c2c(Cl)cccc2Cl)o1 | 16 | -78* | 7% | / | 27% | -13%
CC1(C)CC(CCNC(=O)CCl)(c2ccccc2)CCO1 (stereo not given) | 6 | -4 | ? | 3% | 5% | 1%
O=C(Nc1cc(Cl)ccc1Cl)c1cc([N+](=O)[O-])cc(Br)c1O | -16 | / | / | 2% | -8% | 2%
COc1ccc(S(=O)(=O)c2cc3cc(C(C)(C)C)cc(O)c3oc2=O)cc1 | / | / | / | 7% | -32% | ?
O=C(O)COc1ccc(/C=N/NC(=O)Cc2ccc(Cl)cc2)cc1 | 12 | -3 | -5% | 3% | 11% | -3%
O=C(O)/C=C1\NC(=O)c2ccccc21 | -19 | 12 | 12% | 1% | -2% | 11%
Cc1nn(C)c(C)c1CN(Cc1nc(CCC(C)C)no1)C(C)C | -3 | -6 | ? | -8% | 0.58µM* | 2.3µM*
COc1ccc(N2CCN(C(=O)c3ccc(Cn4nc(C)c([N+](=O)[O-])c4C)o3)CC2)cc1 | -8 | -12 | ? | 6% | 13µM* | ?
CCOC(CNC(=O)c1cccn2c(=O)c3cc(Cl)ccc3nc12)OCC | 16 | -6 | 23µM* | 8% | 13µM* | 12µM*
Cc1cc(C(=O)NCCCC(=O)O)c(C)o1 | 1 | -2 | 13% | 2% | 16% | -4%
CCCCN(CC)C(=O)Cc1ccccc1OC | 21 | ? | -15% | 1% | ? | -26%
CCNC(=O)c1ccc(CSc2nc3ccncc3n2Cc2ccc(F)cc2)cc1 | / | / | / | 8% | ? | ?
CCN(CC)c1cc2c(cc1F)c(=O)c(S(=O)(=O)c1ccc(OC)cc1)cn2CC | / | / | / | 0% | 15µM* | 16µM*
SMILES | Giardia kill | IL1B secr inh | ELG1 repair inh | TDP1 inh | TDP1 cell noCPT | TDP1 cell CPT
C[C@@H]1CN(Cc2ccc3c(c2)CN(C(=O)CN2CCOc4ccccc4C2)CCO3)C[C@H](C)O1 | / | / | / | / | -23% | -4%[9.04 µM]
O=C(NNC(=O)c1cc(-c2ccc(Cl)cc2Cl)nc2ccccc12)Nc1ccccc1 | -22 | -64* | ? | 4% | 21µM* | ?
C=C(C)CN1C(=O)C2(OCCO2)c2cc(Br)ccc21 | 12 | 30 | / | / | 8% | 1%
COc1cc(/C=C(\C#N)c2ccccn2)cc(OC)c1O | 5 | 21 | -15% | 5% | ? | 9.2µM*
Cn1nc(C(=O)NNc2c(F)c(F)cc(F)c2F)c2ccccc2c1=O | -4 | 42 | -16% | 1% | 1.5µM* | -16%
CCOC(=O)c1c(N)n(C2CC(C)(C)NC(C)(C)C2)c2nc3ccccc3nc12 | 3 | -65* | -11% | -6% | -27% | ?
C[C@@H]1[C@H]2CCCC[C@H]2CN(C(=O)OC(C)(C)C)[C@@H]1c1cn(Cc2ccccc2)c2ccc(F)cc12 | -25 | 9 | 5% | 0%[56.1 µM] | 16µM* | ?
O=C(Nc1ccc(NC(=O)c2ccc(Cl)cc2Cl)cc1)c1ccc2c(c1)OCO2 | 4 | 2 | 14% | -11% | -11% | -16%
Clc1cccc(-c2ccc(C=Nc3ccc(N4CCOCC4)cc3)o2)c1 | -4 | 11 | 3% | 8% | ? | ?
COc1ccc(OC)c(CN2CCOc3ccc(CN4CCC(O)(c5cccnc5)CC4)cc3C2)c1 | / | / | / | / | ? | 5%[9.04 µM]
C#CC1(O)CC[C@H]2[C@@H]3CCC4=CCCC[C@@H]4[C@H]3CC[C@@]21C (stereo not given in full) | / | / | / | / | -18%[21.1 µM] | -26%[21.1 µM]
O=C1CCCN1C(=O)CSc1ccc2ccccc2n1 | 9 | 19 | 18% | 0% | 0% | 15%
CCOc1ccccc1CN1C(=O)NC2(CCCCCC2)C1=O | -2 | 14 | -3% | / | -20% | 15%
CCn1ccnc1CN1CCCCC1C(=O)Nc1ccc(Oc2cccnc2)cc1 (stereo not given) | -3 | -12 | ? | 4%[56.1 µM] | ? | ?
Cc1ccc(S(=O)(=O)N2CCOCC2)cc1NC(=O)CSc1nnnn1C | -7 | 10 | -8% | 8% | 0% | -21%
